Test results taken from PubChem BioAssay (EPA / NIEHS).
Records with an inconclusive call do not appear. Active and inactive are the calls of the source. How the source made its calls: active means hit-call score of the fitted dose curve at least 0.9, where 1 is the maximum; inconclusive means response in the unintended direction; inactive means score below 0.9.

Test: ATG_M_19_TRANS: Attagene TRANS-FACTORIAL HepG2 Assay for M19 Transcription Factor (Internal Marker) (AID 2282974)
Conditions: HepG2 Attagene TRANS-FACTORIAL M19 internal marker reporter
Experimental: ATG_TRANS is a cell-based, multiplexed-readout assay that uses HepG2, a human liver cell line, with measurements taken at 24 hours after chemical dosing in a 24-well plate.ATG_M_19_TRANS is one of 30 assay component(s) measured or calculated from the ATG_TRANS assay. It is designed to make measurements of mRNA induction, a form of inducible reporter, as detected with fluorescence intensity signals by Reverse transcription polymerase chain reaction (RT-PCR) and Capillary electrophoresis technology.Data from the assay component ATG_M_19_TRANS was analyzed into 1 assay endpoint. This assay endpoint, ATG_M_19_TRANS, was analyzed in the positive analysis fitting direction relative to DMSO as the negative control and baseline of activity. Using a type of inducible reporter, measures of mRNA for gain-of-signal activity can be used to understand the background control at the transcription factor-level as they relate to the gene . Furthermore, this assay endpoint can be referred to as a secondary readout, because this assay has produced multiple assay endpoints where this one serves a background control function. To generalize the intended target to other relatable targets, this assay endpoint is annotated to the background measurement intended target family, where the subfamily is internal marker.
Human liver HepG2 cells are transiently transfected with multiple reporter transcription units (MRTUs) in 6-well plates using FuGene 6 reagent (Roche; 3 ml FuGene/1 mg DNA). The MRTU constructs are regulated by a cis-regulating element (promoter). […] A major difference between the CIS and TRANS system is that in CIS activities of endogenous TFs are measured, whereas the TRANS assay evaluates changes in activities of exogenous, chimeric NR-Gal4 proteins. […] At the end of 24 hour incubation, total RNA was isolated using TriZol reagent (Invitrogen). The isolated RNA is then reverse-transcribed using oligo(dT) primer and Mo-MLV reverse transcriptase (Invitrogen) with DNAse I (Ambion) treatment for 30 min. The one-tenth of the produced cDNA was amplified by PCR using Taq DNA polymerase (Invitrogen) and two reporter sequence-specific primers. The PCR products were fluorescently labeled by primer extension with 6-arboxyfluorescein (6-FAM) 5'-labeled reporter sequence-specific primer (2 min at 95 C, 20 s at 68 C and 10 min at 72 C) and these products were digested with 5U of HpaI (New England Biolabs) for 2h at 37 C. The fragments were purified using Qiaquick PCR columns (Qiagen), analyzed on an ABI 3130xL genetic analyzer (Applied Biosystems) with peak positions identified by using a set of X-rhodamine (ROX)-labeled MapMarker1000 molecular weight standards (BioVentures). The raw capillary electrophoresis data was processed using Attagraph software (Attagene).
For `CCCCCC/C=C/CCCCCCCC(=O)O`, the outcome was “inactive”.
In the case of `O=C(c1ccccc1)c1ccc(O)cc1O`, the outcome was “inactive”.
In the case of `O=C(F)C1(F)C(F)(F)C(F)(F)C(F)(F)C(F)(F)C1(F)F`, the outcome was “inactive”.
In the case of `CN(C)C(C)(C)CO`, the outcome was “inactive”.
With `C=C(C)CCCC` the outcome was “inactive”.
With `CC(=O)CCC(C)C` the outcome was “inactive”.
With `FC(F)(F)C(F)(F)C(F)(F)C(F)(F)C(F)(F)C(F)(F)C(F)(F)CCI` the outcome was “inactive”.
In the case of `COc1ccccc1C=O`, the outcome was “inactive”.
In the case of `Brc1nc2ccccc2s1`, the outcome was “inactive”.
For `CSc1ccc(Cl)cc1`, the outcome was “inactive”.
In the case of `O=c1cccc[nH]1`, the outcome was “inactive”.
For `C#CC(O)CCC` (stereo not given), the outcome was “inactive”.
In the case of `CN(N=O)C(=O)N[C@@H]1[C@@H](O)[C@H](O)[C@@H](CO)O[C@@H]1O`, the outcome was “inactive”.
In the case of `OCCCCl`, the outcome was “inactive”.
With `O=C(Cl)c1ccc(Cl)cc1Cl` the outcome was “inactive”.
With `Brc1ccccn1` the outcome was “inactive”.
With `CC(C)C(=O)OCc1ccccc1` the outcome was “inactive”.
In the case of `c1ccc(C[P+](c2ccccc2)(c2ccccc2)c2ccccc2)cc1`, the outcome was “inactive”.
In the case of `CCOC(=O)CC(=O)C(F)(F)C(F)(F)F`, the outcome was “inactive”.
In the case of `O=C(O)CCC(F)(F)C(F)(F)C(F)(F)C(F)(F)C(F)(F)C(F)(F)C(F)(F)F`, the outcome was “inactive”.
For `CCN=C1C=CC(=C(c2ccc(N(CC)CC)cc2)c2ccc(N(CC)CC)cc2)c2ccccc21`, the outcome was “inactive”.
For `O=S(=O)(Cl)C(F)(F)C(F)(F)C(F)(F)C(F)(F)C(F)(F)C(F)(F)C(F)(F)C(F)(F)F`, the outcome was “inactive”.
With `CC(=O)C=O` the outcome was “inactive”.
With `CCc1ccc(C)nc1` the outcome was “inactive”.
In the case of `CCCCCCCCCCCCCC[P+](CCCC)(CCCC)CCCC`, the outcome was “inactive”.
With `CCC(=O)OC(C)c1ccccc1` (stereo not given) the outcome was “inactive”.
For `O=C(O)C(F)(F)C(F)(F)C(F)(F)OC(F)(F)F`, the outcome was “inactive”.
With `CC(C)CC=C(C=O)c1ccccc1` the outcome was “inactive”.
In the case of `CCOCOCC`, the outcome was “inactive”.
For `O=C=Nc1cccc2c(N=C=O)cccc12`, the outcome was “inactive”.
For `CCCCCCCC/C=C\CCCCCCCC(=O)N(C)CC(=O)O`, the outcome was “inactive”.
For `Cc1cnccn1`, the outcome was “inactive”.
With `CC(C)OC=O` the outcome was “inactive”.
With `COC(=O)c1ccc(C=O)cc1` the outcome was “inactive”.
With `C[C@]12CC[C@H]3C(=CCc4cc(O)ccc43)[C@@H]1CCC2=O` the outcome was “inactive”.
With `CCc1cccc(C)c1N(C(=O)C(=O)O)C(C)COC` (stereo not given) the outcome was “inactive”.
In the case of `CCOC(=O)CCC(C)=O`, the outcome was “inactive”.
With `O=C1C=CC(=O)N1c1ccccc1` the outcome was “inactive”.
In the case of `Cc1ccc2c(c1)OCC(=O)CO2`, the outcome was “inactive”.
For `COCCOCCC[Si](C)(O[Si](C)(C)C)O[Si](C)(C)C`, the outcome was “inactive”.
